A selection: hits, their analogues and other compounds. The true share with any hit is near 2.9%.
MEKK3 PB1 HTS – MEKK3-MEK5 PB1 interaction, increase or decrease | bead-based flow cytometry, Alexa488-MEK5 binding to MEKK3; actives lie on both sides; 0 = blocked by unlabeled MEK5, 100 = vehicle | binding response (% of control), % at 10 µM | hit rate 1.4% among 290,000;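 active means binding response more than 3 SD above or below the average of its plate-row segment, actives on both sides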;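 further: Alexa488 bead fluorescence after subtracting the streptavidin-only scavenger bead signal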
MEKK2 mut-MEK5 – signal of MEK5 binding to mutant human MEKK2 PB1 domain; bead flow cytometry, Alexa488-MEK5 binding to MEKK2 mutant; hit rate 0.35% among 290,000; AID 1530; percent response, % at 10 µM; in the data active means percent response above about 24%, passing the limit was not always enough
B2AR ag – agonists of human beta-2 adrenergic receptor inducing internalization; response, % (test concentration not listed); hit rate 0.43% among 340,000; Am2.2-beta2AR cells, FAP receptor internalization, flow cytometry; AID 504454; P07550;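 active means response above a set limit, near 3 SD of response in nonfluorescent compounds, cut at about 42% in these data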
Target sequence (P07550 whole entry, looked up): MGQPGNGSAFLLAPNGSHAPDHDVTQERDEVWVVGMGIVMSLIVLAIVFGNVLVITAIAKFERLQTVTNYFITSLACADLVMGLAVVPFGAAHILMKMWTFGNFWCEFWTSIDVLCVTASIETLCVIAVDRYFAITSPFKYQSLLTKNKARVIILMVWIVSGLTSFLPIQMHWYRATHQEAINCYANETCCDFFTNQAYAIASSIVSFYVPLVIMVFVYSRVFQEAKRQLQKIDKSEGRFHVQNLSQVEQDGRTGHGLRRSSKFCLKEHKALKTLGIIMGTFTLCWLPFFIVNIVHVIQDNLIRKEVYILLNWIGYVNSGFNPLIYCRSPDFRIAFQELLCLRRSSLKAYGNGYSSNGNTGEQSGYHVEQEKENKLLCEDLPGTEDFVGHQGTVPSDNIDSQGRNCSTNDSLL
GRK2 inh – human GRK2 inhibition via aptamer displacement; P25098; bead flow cytometry, FAM-aptamer displacement from GRK2; inhibition of aptamer binding, % at 10 µM; hit rate 0.59% among 330,000;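 active means inhibition of aptamer binding above 40%, roughly 3 SD of noise, on plates passing a quality check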;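 further: median bead fluorescence of bound FAM aptamer so fluorescent compounds give negative values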
MEKK2wt PB1 HTS – raises or lowers MEK5 binding to wildtype human MEKK2 PB1 domain. hit rate 1.1% among 290,000. bead flow cytometry, Alexa488-MEK5 binding to MEKK2 WT; actives lie on both sides. Q9Y2U5. binding response (% of control), % at 10 µM; in the data active means binding response below about 67% or above about 130%
MEKK2wt confirm – raises or lowers MEK5 binding to wildtype human MEKK2, retest. shares compounds with MEKK3 PB1 HTS. bead flow cytometry, Alexa488-MEK5 binding to MEKK2 WT; actives lie on both sides. binding response (% of control), % at 10 µM. hit rate 2.4% among 5,900. AID 1892; in the data active means binding response below about 16% or above about 210%; inactive means in between
MEKK2mut-MEK5 – signal of MEK5 binding to mutant human MEKK2, retest; shares compounds with MEKK3 PB1 HTS; bead flow cytometry, Alexa488-MEK5 binding to MEKK2 mutant; percent response, % at 10 µM; hit rate 2% among 5,900; in the data active means percent response mostly above about 71%, no sharp cut-off; inactive means mostly below about 38%;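 further: higher means compound restores mutant binding toward wildtype level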
MEKK3-MEK5 inh – confirmation of inhibitors of MEK5 binding to human MEKK3 | shares compounds with MEKK3 PB1 HTS | bead flow cytometry, Alexa488-MEK5 binding to MEKK3; hits give low values | binding response (% of control), % at 10 µM | hit rate 1.8% among 5,900 | AID 1894;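 active means binding response below 72% of control, or above a set upper limit, though filed actives all read lower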;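 further: 100% = DMSO only wells and 0% = binding blocked by excess unlabeled MEK5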
Starred values were filed as active, the others as inactive; i = inactive; x = no result shown; + = active, no number; [ ] = dose if it differs, or a comment.

SMILES	MEKK3 PB1 HTS	MEKK2 mut-MEK5	B2AR ag	GRK2 inh	MEKK2wt PB1 HTS	MEKK2wt confirm	MEKK2mut-MEK5	MEKK3-MEK5 inh
COc1cccc(C(=O)Nc2cccc(-c3ccc4nncn4n3)c2)c1OC	101	-2	7	17	100	x	x	x
Cc1ccccc1NC(=O)CSCCN1C(=O)c2ccccc2C1=O	74*[inhibitor]	-1	3	0	97	98	0	99
CN(C(=O)c1cccc(NC(=O)Cc2ccc(NC(=O)C3CCN(C(=O)CCc4ccccc4)CC3)cc2)c1)C1CCC1	x	x	1	x	x	x	x	x
O=C(CSc1ncn[nH]1)c1cc2ccccc2o1	173*	+	-149	3	+	90	-7	100
COCC(C)n1c(C)cc(C(=O)COC(=O)CNC(=O)c2ccccc2)c1C (configuration not stated)	131*	0	-17	0	106	102	4	101
Cn1cnnc1Sc1ccc(C(=O)OCC(=O)Nc2ccccc2)cc1[N+](=O)[O-]	102	3	-5	0	100	x	x	x
O=C(c1ccoc1)N1CCC2(CC1)Oc1ccc(Cl)cc1C(=O)C21CC(c2cccnc2)=NO1 (configuration not stated)	103	3	-14	1	100	x	x	x
Cc1c(N=C2SCC(=O)N2/N=C/c2ccccc2)c(=O)n(-c2ccccc2)n1C	129*	0	-8	0	102	97	0	100
Cc1nc(SCC(=O)Nc2nc3ccccc3s2)c(C#N)c(C)c1C	96	-2	1	0	97	x	x	x
CN1COc2ccc3ccccc3c2C1	96	-6	-1	0	93	x	x	x
Cc1ccc(NC(=O)NNC(=O)c2cccs2)cc1	71*[inhibitor]	0	-6	4	94	102	0	106
COc1ccc(Cc2ccccc2C(=O)O)cc1	x	x	-3	x	x	x	x	x
COc1ccc(C(=O)NCc2ccc(-c3nc4ccccc4s3)cc2)cc1	105	3	-3	2	100	x	x	x
CS(=O)(=O)N1CCN(c2ccccc2NC(=O)Cc2ccc(Cl)cc2)CC1	2.0*[inhibitor]	-69	6	0	2.0*[inhibitor]	107	10	108
CCCCNC(=O)CNC(=S)N(Cc1ccccc1F)C1CCCCC1	131*	0	-5	2	112	97	-2	102
O=Cc1ccc(OCc2nnc(-c3ccccc3Br)o2)cc1	108	3	21	1	106	x	x	x
CCCC(CCC(=O)Nc1ccc(C(=O)OC)cc1)C(=O)O (configuration not stated)	125*	13	2	3	124	98	-3	101
c1ccc(CN(Cc2ccccc2)c2ncnc3c2nnn3Cc2ccccc2)cc1	103	-2	-9	1	101	x	x	x
O=C(/C=C/c1cccc([N+](=O)[O-])c1)NCCSCc1ccc(Cl)cc1	144*	0	4	1	109	96	-4	105
CC(=O)N/N=C\c1cccc(OC/C=C/c2ccccc2)c1	105	1	5	0	101	x	x	x
CCc1cc(C(=O)N=Nc2c(O)[nH]c3ccc([N+](=O)[O-])cc23)c2ccccc2n1	101	-1	15	0	102	x	x	x
Cc1cc2cc(CNC(=O)NC3CCCCC3)ccc2[nH]1	62*[inhibitor]	51*	2	16	x	70	3	65*
CN1CCC(N(C)C(=O)c2ccc(Cl)c(S(=O)(=O)N(C)c3ccc(Cl)cc3)c2)CC1	x	x	7	0	x	x	x	x
C=CCn1c(=O)c2c3c(sc2n2c(Nc4ccc(OC)cc4)nnc12)CCCC3	99	0	-7	1	99	x	x	x
CCOc1ccc(NC(=O)CC2C(=O)N(c3ccccc3)C(=S)N2Cc2ccccn2)cc1 (configuration not stated)	1.0*[inhibitor]	-18	8	3	1.0*[inhibitor]	107	3	101
SMILES	MEKK3 PB1 HTS	MEKK2 mut-MEK5	B2AR ag	GRK2 inh	MEKK2wt PB1 HTS	MEKK2wt confirm	MEKK2mut-MEK5	MEKK3-MEK5 inh
COc1ccc(OCC(O)Cn2c(=N)n(Cc3ccccc3)c3ccccc32)cc1 (configuration not stated)	95	5	16	0	122	x	x	x
N=c1c(C(=O)NCC2CCCO2)cc2c(=O)n3ccccc3nc2n1Cc1ccccc1Cl (configuration not stated)	102	0	1	3	104	x	x	x
CCOc1ccc(NC(=O)CCS(=O)(=O)c2ccc3c(c2)CCCN3C(C)=O)cc1	103	0	-1	4	102	x	x	x
O=C(Nc1ccc(Cl)cn1)c1ccc(COc2ccccc2Br)o1	49*[inhibitor]	-18	-1	0	50	107	14	110
CN1CCN(S(=O)(=O)c2ccc(NC(=O)c3ccc(Br)s3)cc2)CC1	114	13	0	0	138*	118	15	109
O=C(Nc1cccc2nsnc12)c1cc2c(cc1Cl)Sc1nccn1S2(=O)=O	x	x	4	x	x	x	x	x
Nc1nc2c(nnn2Cc2ccc(Cl)c(Cl)c2)c(=O)[nH]1	x	x	0	x	x	x	x	x
COc1ccccc1CCc1nnc(CCC(=O)NC(C)Cc2cccc(C)n2)o1 (configuration not stated)	101	2	4	3	104	x	x	x
NS(=O)(=O)c1ccc(CCNCc2ccccc2OCc2ccc(Cl)cc2)cc1	106	8	23	0	145*	129	16	108
CC(=O)Nc1ccc(NC(=O)CSc2nnc(-c3ccco3)o2)cc1	129*	1	3	3	112	95	-25	93
CC(=O)c1cccc(CN2CCC(C(=O)Nc3ccc(-c4cccc(C)c4)cc3)CC2)c1	107	19	-5	0	176*	153	50	105
COc1ccc(C(=O)COc2ccc(F)cc2)c(O)c1	91	1	2	5	100	x	x	x
CCc1ccc(Nc2n[n+](-c3ccccc3)c(-c3ccc(N(CC)CC)cc3)s2)cc1	101	277*	i	0	65*	164	50	94
COCCCNC(=O)c1ccc2nc(Cc3ccc(OC)cc3)oc2c1	38*[inhibitor]	-15	-10	5	16*[inhibitor]	104	2	104
C(=N\Nc1nc(-c2ccccc2)cs1)/c1ccncc1	100	-4	-13	0	93	x	x	x
Cn1c(=O)[nH]c(=O)c2c1nc(SCC(=O)O)n2CCc1ccccc1	102	-1	-2	0	103	x	x	x
C/C(=N\NC(=O)c1ccc(-c2ccccc2)cc1)C1C(=O)c2ccccc2C1=O	47*[inhibitor]	-16	9	3	47*[inhibitor]	97	0	103
COCC(=O)Nc1nnc(-c2ccc(C(C)(C)C)cc2)s1	144*	6	0	0	118	102	-14	98
N#C/C(=C\c1cc2ccccc2nc1N1CCOCC1)C(=O)Nc1ccc(N2CCOCC2)cc1	146*	3	20	0	106	98	1	102

Screening data as filed in PubChem.
